The values that follow come from PubChem BioAssay (NCATS).

Each structure is given as a SMILES string. Records with an inconclusive call do not appear. Unmarked numbers belong to inactive results. Calls of active or inactive are those of the source. Unless noted, calls come from the whole dose curve; as a rule, active = well fitted curve in the direction sought with a large enough effect; inconclusive = small, poorly fitted or top-dose-only effect, or another doubt; inactive = no such curve, though single readings can be large; an effect the other way counts as inactive or inconclusive.

Test [1] deals with Cytochrome P450 3A4 (Homo sapiens) (UniProt P08684). Put plainly: Cytochrome P450 family 3 subfamily A member 4 (CYP3A4) small molecule antagonists: luciferase qHTS assay (AID 1645841; active = well fitted curve in the direction sought with a large enough effect in the repeat runs; an effect the other way counts as inactive or inconclusive; note: nearly all actives have a fitted effect of over 45% in size; note: potency is the fitted concentration of half-maximal effect). A digest of the protocol: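 Luminescent CYP3A4 activity readout: compounds plus enzyme-substrate mix 10 min at room temperature, reaction started with NADPH regenerating system for 1 h, stopped with detection reagent, read after 20 min. Ketoconazole served as control.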
Sequence of Cytochrome P450 3A4 (Homo sapiens) (P08684 whole entry, looked up): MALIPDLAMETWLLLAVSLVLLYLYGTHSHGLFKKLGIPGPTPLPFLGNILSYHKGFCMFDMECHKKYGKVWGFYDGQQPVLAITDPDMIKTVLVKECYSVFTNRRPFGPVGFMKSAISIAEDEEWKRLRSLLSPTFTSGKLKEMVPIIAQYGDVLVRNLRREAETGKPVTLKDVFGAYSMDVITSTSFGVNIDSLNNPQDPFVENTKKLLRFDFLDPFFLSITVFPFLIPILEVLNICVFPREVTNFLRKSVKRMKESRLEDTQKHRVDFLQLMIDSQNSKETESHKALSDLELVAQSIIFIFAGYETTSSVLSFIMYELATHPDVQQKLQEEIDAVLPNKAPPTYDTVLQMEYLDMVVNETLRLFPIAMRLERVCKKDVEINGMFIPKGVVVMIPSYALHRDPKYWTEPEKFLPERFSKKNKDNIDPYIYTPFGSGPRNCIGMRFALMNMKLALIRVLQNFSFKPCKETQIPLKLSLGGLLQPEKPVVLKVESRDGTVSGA
In general terms: qHTS replaces the single test concentration by a dilution series.

Test [2] addresses Cytochrome P450 2C9 (Homo sapiens) (UniProt P11712). Put plainly: Cytochrome P450 family 2 subfamily C member 9 (CYP2C9) small molecule antagonists: luciferase biochemical (cell-free) qHTS assay (AID 1645842; active = well fitted curve in the direction sought with a large enough effect in the repeat runs; an effect the other way counts as inactive or inconclusive; note: nearly all actives have a fitted effect of over 55% in size; note: potency is the fitted concentration of half-maximal effect). The method, boiled down:
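P450-Glo CYP2C9 system: proluciferin substrate with enzyme in mix containing 0.4% BSA, 10 min at room temperature, then NADPH regeneration solution added and incubated 1 h at 37C. Detection reagent stopped reaction; luminescence read after 20 min as RLU.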

For test [3], the target named is Glutathione peroxidase 1 (Homo sapiens) (UniProt P07203). As to the kind of experiment: Primary qHTS Assay for Inhibitors of Recombinant Selenoprotein Glutathione Peroxidase 1 (GPX1) (AID 1845191). Note: nearly all actives have a fitted effect of over 65% in size. The method, boiled down:
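NADPH consumption tracked by fluorescence at 340/450 nm between t=0 and t=15 min, room temperature. Final mix: 10 nM GPX1, 100 nM glutathione reductase, 1 mM GSH, 0.5 mM NADPH, 0.5 mM cumene hydroperoxide, 0.01% BSA; 30 min compound–enzyme preincubation.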

Test [4] concerns the target N-terminal Xaa-Pro-Lys N-methyltransferase 1 (Homo sapiens) (UniProt Q9BV86). As to the kind of experiment: Confirmatory qHTS for Inhibitors of N-terminal methyltransferase 1 (NTMT1): MTaseGlo Assay (AID 1645874). Note: nearly all actives have a fitted effect of over 65% in size. Note: potency is the fitted concentration of half-maximal effect. The method, boiled down:
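MTase-Glo luminescence measured SAH formed by 125 nM NTMT1 from 100 uM SAM and 1 uM SPKRIA peptide over 30 min at room temperature, following 15 min compound preincubation. Percent inhibition against no-enzyme and DMSO controls gave 4-parameter Hill fits.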

Test [5] addresses Rap guanine nucleotide exchange factor 3 (Homo sapiens) (UniProt O95398). As to the kind of experiment: Confirmatory qHTS for antagonist of cAMP-regulated guanine nucleotide exchange factor 3 (EPAC1) (AID 1645880). Note: potency is the fitted concentration of half-maximal effect; nearly all actives have a fitted effect of over 55% in size. A digest of the protocol:
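Released BODIPY-GDP fluoresces less than Rap1-bound BODIPY-GDP; the signal is followed at 480/540 nm at 5-min intervals over 30 min, after 5 min at room temperature. Reactions contain 100 nM EPAC1, 250 nM RAP1B-BODIPY-GDP and 50 uM GDP; results are normalized to ATA and DMSO.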

Test [6] shares this target. As to the kind of experiment: Confirmatory qHTS for agonist of cAMP-regulated guanine nucleotide exchange factor 3 (EPAC1) (AID 1645881).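 Note: EPAC1 catalysed release of BODIPY-GDP from Rap1B seen as fluorescence loss; nearly all actives have a fitted effect of over 75% in size.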
Test [7] has as its target Rap guanine nucleotide exchange factor 4 (Homo sapiens) (UniProt Q8WZA2). As to the kind of experiment: Confirmatory qHTS for agonist of cAMP-regulated guanine nucleotide exchange factor 4 (EPAC2) (AID 1645884).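 Note: nucleotide exchange releases bodipy-GDP from Rap1 and this lowers its fluorescence; nearly all actives have a fitted effect of over 65% in size.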
The target is the same in test [8]. Put plainly: Confirmatory qHTS for antagonist of cAMP-regulated guanine nucleotide exchange factor 4 (EPAC2) (AID 1645885). Note: nearly all actives have a fitted effect of over 25% in size.
The target in test [9] is Rap guanine nucleotide exchange factor 3 (Homo sapiens) (UniProt O95398). As to the kind of experiment: Counterscreen qHTS for antagonist of cAMP-regulated guanine nucleotide exchange factor 3 (EPAC1) (AID 1645888). The method, boiled down: (§1)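 Rap1B-BODIPY-GDP 250 nM + GDP 50 uM; cpds 7-pt, final 9.74 nM–152 uM (activator mode) or from 7.32 nM upwards (inhibitor mode); RT; FI 480/540 nm at 5 and 30 min, then ± cAMP, reread.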
Sequence of Rap guanine nucleotide exchange factor 3 (Homo sapiens) (O95398 whole entry, looked up): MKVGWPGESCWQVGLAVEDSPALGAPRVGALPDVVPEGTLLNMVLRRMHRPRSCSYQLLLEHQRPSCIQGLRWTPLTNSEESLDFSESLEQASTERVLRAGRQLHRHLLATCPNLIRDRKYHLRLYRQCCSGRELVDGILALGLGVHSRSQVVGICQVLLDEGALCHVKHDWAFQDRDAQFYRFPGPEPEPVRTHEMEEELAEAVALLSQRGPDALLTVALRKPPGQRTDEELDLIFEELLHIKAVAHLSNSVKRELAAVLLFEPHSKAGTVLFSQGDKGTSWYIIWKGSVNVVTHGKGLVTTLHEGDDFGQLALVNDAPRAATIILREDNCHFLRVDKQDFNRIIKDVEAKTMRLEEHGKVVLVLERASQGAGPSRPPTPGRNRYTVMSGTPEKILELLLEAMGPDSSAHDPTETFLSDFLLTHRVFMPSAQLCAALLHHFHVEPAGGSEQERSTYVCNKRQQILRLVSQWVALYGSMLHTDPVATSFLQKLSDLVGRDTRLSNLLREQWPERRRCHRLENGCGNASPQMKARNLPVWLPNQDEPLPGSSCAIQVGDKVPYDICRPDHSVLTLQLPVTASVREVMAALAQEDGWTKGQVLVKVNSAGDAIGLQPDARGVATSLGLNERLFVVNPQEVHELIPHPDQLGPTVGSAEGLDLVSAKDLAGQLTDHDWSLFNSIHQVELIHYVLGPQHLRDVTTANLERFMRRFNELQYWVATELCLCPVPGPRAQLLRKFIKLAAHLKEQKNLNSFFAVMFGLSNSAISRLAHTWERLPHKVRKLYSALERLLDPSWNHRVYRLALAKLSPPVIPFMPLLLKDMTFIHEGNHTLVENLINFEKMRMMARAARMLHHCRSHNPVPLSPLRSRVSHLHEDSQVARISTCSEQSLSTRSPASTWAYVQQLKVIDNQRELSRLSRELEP

The target is the same in test [10]. Put plainly: Counterscreen qHTS for agonist of cAMP-regulated guanine nucleotide exchange factor 3 (EPAC1) (AID 1645889). Note: nearly all actives have a fitted effect of over 40% in size. A digest of the protocol: as §1

Sequence of Cytochrome P450 2C9 (Homo sapiens) (P11712 whole entry, looked up): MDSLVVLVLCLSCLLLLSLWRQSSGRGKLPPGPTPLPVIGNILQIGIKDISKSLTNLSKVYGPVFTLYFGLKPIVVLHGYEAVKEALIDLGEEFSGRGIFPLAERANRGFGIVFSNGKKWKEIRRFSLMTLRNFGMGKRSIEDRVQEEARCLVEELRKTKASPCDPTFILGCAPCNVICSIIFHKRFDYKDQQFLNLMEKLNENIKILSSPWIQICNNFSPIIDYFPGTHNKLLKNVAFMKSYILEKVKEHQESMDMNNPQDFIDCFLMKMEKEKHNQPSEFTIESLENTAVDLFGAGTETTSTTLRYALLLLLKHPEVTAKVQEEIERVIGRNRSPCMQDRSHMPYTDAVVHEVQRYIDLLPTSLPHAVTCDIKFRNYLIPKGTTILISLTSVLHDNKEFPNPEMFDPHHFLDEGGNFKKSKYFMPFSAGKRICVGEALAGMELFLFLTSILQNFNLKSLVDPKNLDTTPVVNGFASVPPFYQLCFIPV
Sequence of N-terminal Xaa-Pro-Lys N-methyltransferase 1 (Homo sapiens) (Q9BV86 whole entry, looked up): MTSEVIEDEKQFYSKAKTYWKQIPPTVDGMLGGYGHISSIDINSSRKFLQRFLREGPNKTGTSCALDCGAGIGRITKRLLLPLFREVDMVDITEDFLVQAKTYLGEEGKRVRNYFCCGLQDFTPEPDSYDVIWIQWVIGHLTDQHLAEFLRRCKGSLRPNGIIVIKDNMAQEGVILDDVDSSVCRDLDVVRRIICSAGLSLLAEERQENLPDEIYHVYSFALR
Sequence of Glutathione peroxidase 1 (Homo sapiens) (P07203 whole entry, looked up): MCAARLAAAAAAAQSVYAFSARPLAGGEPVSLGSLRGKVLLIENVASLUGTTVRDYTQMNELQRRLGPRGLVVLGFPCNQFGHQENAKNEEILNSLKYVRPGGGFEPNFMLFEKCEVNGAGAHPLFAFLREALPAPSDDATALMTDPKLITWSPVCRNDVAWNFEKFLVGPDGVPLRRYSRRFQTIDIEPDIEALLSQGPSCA
Sequence of Rap guanine nucleotide exchange factor 4 (Homo sapiens) (Q8WZA2 whole entry, looked up): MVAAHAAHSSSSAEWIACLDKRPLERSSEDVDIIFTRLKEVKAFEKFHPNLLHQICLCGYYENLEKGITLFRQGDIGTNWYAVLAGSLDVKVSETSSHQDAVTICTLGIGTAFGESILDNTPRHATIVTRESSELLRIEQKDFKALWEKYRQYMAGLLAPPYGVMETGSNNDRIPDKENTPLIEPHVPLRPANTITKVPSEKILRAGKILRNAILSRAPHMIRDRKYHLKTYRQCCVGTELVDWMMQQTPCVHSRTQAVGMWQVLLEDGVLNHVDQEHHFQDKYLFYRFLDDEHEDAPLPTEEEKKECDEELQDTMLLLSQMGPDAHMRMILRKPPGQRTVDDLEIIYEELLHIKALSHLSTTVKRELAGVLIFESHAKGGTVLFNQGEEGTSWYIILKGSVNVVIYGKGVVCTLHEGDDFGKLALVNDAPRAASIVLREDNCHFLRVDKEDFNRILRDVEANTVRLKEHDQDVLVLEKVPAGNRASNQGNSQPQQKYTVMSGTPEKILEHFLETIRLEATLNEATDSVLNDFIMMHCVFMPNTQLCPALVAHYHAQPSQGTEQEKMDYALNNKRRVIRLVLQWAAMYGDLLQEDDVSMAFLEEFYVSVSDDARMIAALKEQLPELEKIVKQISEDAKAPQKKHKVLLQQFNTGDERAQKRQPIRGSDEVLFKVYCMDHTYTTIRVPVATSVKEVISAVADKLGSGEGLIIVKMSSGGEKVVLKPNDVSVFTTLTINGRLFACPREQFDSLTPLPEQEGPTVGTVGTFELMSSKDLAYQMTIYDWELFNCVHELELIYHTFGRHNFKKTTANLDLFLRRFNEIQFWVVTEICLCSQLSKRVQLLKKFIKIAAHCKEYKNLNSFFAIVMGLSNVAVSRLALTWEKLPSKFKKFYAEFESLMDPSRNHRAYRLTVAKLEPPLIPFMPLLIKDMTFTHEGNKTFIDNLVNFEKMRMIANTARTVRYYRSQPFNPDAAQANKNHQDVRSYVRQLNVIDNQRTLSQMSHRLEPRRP

For the compound `Cc1nc2c(-c3ccccc3)c(C)[nH]n2c(=O)c1Cc1ccc(Br)cc1`, the Potency result in test [1] is “inactive”.

Consider `Oc1ccc(C2(c3ccccc3F)CCC(F)(F)CC2)cc1`, for which, in test [1], the Potency was 12 µM (active).

For the compound `Cc1cc(-c2nc(CN3CCC(C(=O)NCCCN4C[C@H](C)C[C@H](C)C4)CC3)co2)ccc1F`, the Potency entry in [2] and in [3] was “inactive” in each case.

In the case of `COc1cc2c(NC3CCN(C(C)C)CC3)nc(N3CCCCCC3)nc2cc1OCCCN1CCCC1`, the Potency in test [4] was 30.8 µM (active).

Regarding `COCCOc1nc(N)c2[nH]c(=O)n(Cc3ccc(C(=O)O)cc3)c2n1`, the Potency result in test [2] was “inactive”.

As to `Fc1cc(Nc2nc(-c3ccncc3)nc3ccccc23)ccc1N1CCNCC1`, in test [4], the Potency is 21.8 µM (active).

With `COc1ccc(C(=O)Nc2onc3c2CCCC3)cc1`, the Potency result in test [4] was “inactive”.

Turning to `COc1ccc(-c2cn3cccnc3n2)cc1NC(=O)c1cc(C)cc(C)c1`, in [2], the Potency is 4.77 µM (active).

For `COc1cc2c(NC3CCN(C(C)C)CC3)nc(N3CCCN(C4CCCCC4)CC3)nc2cc1OCCCN1CCCCC1`, the Potency in test [4] is 34.5 µM (active).

Regarding `CN(C)[S+](=O)([O-])c1ccc([S+](=O)([O-])N(Cc2ccccc2)Cc2ccccn2)cc1`, the Potency in [2] is 5.35 µM (active).

As for `Cc1ccc2nc(-c3ccc(O)cc3)c(Nc3ccc(Cl)cc3)n2c1`, the Potency entry in test [4] was “inactive”.

Regarding `Cc1ccc(C)n1-c1cccc(C(=O)O)c1`, in test [4], the Potency is 6.02 µM (active).

In the case of `CCCn1c(/C=C/c2ccccc2)nc2ccccc21`, the Potency entry in test [4] is “inactive”.

As to `CC(C)(C)c1ccc(-c2nc(SCC(=O)Nc3ccc(Cl)cc3)[nH]c(=O)c2C#N)cc1`, the results for the Potency in test [2] and in test [5] were 3.01 µM (active) and 84.9 µM (active), respectively. For the same compound, the Potency result in test [6], in [7], in test [8], in test [9] and in test [10] was “inactive” in each case.

Consider `O=C(Nc1onc2c1CCCC2)c1ccccc1`, for which, in test [4], the Potency entry was “inactive”.

As for `COc1cc2c(NC3CCN(C(C)C)CC3)nc(N3CCCCC3)nc2cc1OCCCN1CCCCC1`, in test [4], the Potency was 38.8 µM (active).

Consider `Cc1ccc(/C=C/c2nc3ccccc3[nH]2)cc1`, for which the Potency in [4] is 6.49 µM (active).

As to `CCOc1ccc(/C=C/c2nc3ccccc3n2S(=O)(=O)c2cccc(Cl)c2)cc1`, in test [4], the Potency was 12 µM (active).

`C=CC(C)(O)CCC=C(C)CCC=C(C)C` (centres undefined): in [2], the Potency is 21.3 µM (active).

As for `COC(=O)Cc1cccc(NC(=O)C2=C(C)NC(Nc3nc4ccccc4o3)=NC2c2ccccc2Cl)c1` (centres undefined), in test [2], the Potency was 9.52 µM (active).

`COc1cc2nc(N3CCOCC3)nc(NC(C)C)c2cc1OC`: the Potency in [4] is 34.5 µM (active).

With `CSc1ccc(/C=C/c2nc3ccccc3n2S(=O)(=O)c2cccc(Cl)c2)cc1`, in test [4], the Potency was 8.51 µM (active).

Regarding `COc1ccc(C(=O)CSc2nc(C)cc(C)c2C(=O)Nc2ccccc2C)cc1`, the Potency entry in test [4] was “inactive”.

Turning to `Cc1cc2c(F)c(Oc3ncnn4cc(OC[C@@H](C)OC(=O)[C@H](C)N)c(C)c34)ccc2[nH]1`, the Potency in test [2] was 2.39 µM (active). Also, in [3], the Potency result is “inactive”.

As to `COc1ccc(NC(=O)CSc2nc3ccccc3n2Cc2cccc(OC)c2)cc1`, the Potency in [2] was 2.68 µM (active).

On to `Cc1cccc(N2CCN(C(=O)CCC(=O)NNc3nc4ccccc4c4nc(C)nn34)CC2C)c1` (centres undefined), for which the Potency in test [2] was 9.52 µM (active).

Regarding `CCOC(=O)c1nnc(NC(=O)C2=C(C)NC(Nc3nc4ccccc4o3)=NC2c2ccccc2Cl)s1` (centres undefined), the Potency in test [2] was 16.9 µM (active).

As for `O=C(Nc1nc2c(s1)CCCC2)c1ccccc1F`, the Potency in test [4] is 39.8 µM (active).

Consider `COc1cc(-c2nc3ccc(Cl)cn3c2Nc2ccc3c(c2)OCCO3)ccc1O`, for which, in test [4], the Potency is 5.15 µM (active).

With `CCCOc1ccccc1C(=O)Nc1nc2c(s1)CCCC2`, in test [4], the Potency entry was “inactive”.

In the case of `COC(=O)c1cc(S(C)(=O)=O)ccc1OC`, the Potency entry in [2] was “inactive”.
